D2 ag-1 = agonists of human D2 dopamine receptor (beta-arrestin). P14416. DiscoveRx PathHunter D2 beta-arrestin, luminescence, 90 min; 100% = 57 uM dopamine signal. activation, % (concentration not given with the values). 360,000 tested, 0.084% active. AID 624465; in the data active = activation above about 40%; inconclusive = between about 15% and that limit
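DiscoveRx PathHunter D2 beta-arrestin cells (2,100/well) attached overnight, then compound-stimulated 90 min at 37 C in HBSS/10 mM HEPES/0.1% Tween-20 buffer; beta-galactosidase complementation read by luminescence after 1 h at ambient temperature. Dopamine 57 uM final (EC100) as control.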
D2 ag-2 = D2 dopamine receptor (human) agonism; P14416; HEK293 T-REx D2 cells, calcium flux agonist mode; activation, % at 2 µM; 340,000 tested, 0.53% active; AID 485358;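 active = activation over 3 SD above normal in the single-dose calcium agonist read, cut at about 30% in these data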
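Tetracycline-induced HEK293 T-REx cells with force-coupled D2 receptor, plated overnight at 30 C, loaded with no-wash calcium dye. After a 10 s baseline, compound was pin-added and calcium flux read kinetically for 180 s; calcium rises flagged agonists.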
D2 antag = antagonists of human D2 dopamine receptor. P14416. HEK293 TREx D2 cells, calcium flux, dopamine EC80. inhibition, % at 10 µM. 340,000 tested, 2% active. AID 485344; in the data active = inhibition above about 30%; inactive = below that, where a call was filed
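Read-out: kinetic calcium fluorescence (1 cycle/s) in inducible HEK293 T-REx D2 cells after an EC80 dopamine addition that followed 180 s compound preincubation. Loss of the dopamine response indicates antagonism.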
D2 PAM-1 = positive allosteric modulators of human D2 dopamine receptor; 340,000 tested, 0.34% active; HEK293 T-REx D2, calcium flux, EC20 dopamine potentiation; P14416; potentiation, % at 10 µM; AID 485347;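 active = potentiation over 3 SD above the plate norm, cut at about 30% in these data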
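Tetracycline-induced Hek293 Trex D2 cells, force-coupled to calcium, loaded with no-wash calcium dye. Compound added with 180 s kinetic read for agonism, then EC20 dopamine and a further 180 s read for potentiation.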
D2 PAM-2 = human D2 receptor positive allosteric modulation; potentiation, % (no concentration beside the values); DiscoveRx D2 beta-arrestin cells, luminescence, 90 min; 100% = 57 uM dopamine signal; P14416; 360,000 tested, 0.23% active; in the data active = potentiation above about 50%; inconclusive = mostly about 30% to 49%
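D2 cells co-treated with compound plus 50 nM dopamine (EC20) for 90 min at 37 deg C to detect potentiation. Beta-arrestin recruitment was read as enzyme-fragment luminescence after 1 h at ambient temperature. Full response was set by 57 uM dopamine.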
Anesthetic bind = candidate novel general anesthetic via apoferritin binding; 350,000 tested, 0.074% active; Potency, µM (titrated, usually from 77.5 µM), hits mostly inhibitors; AID 485281; P02791; apoferritin/1-aminoanthracene competitive binding, fluorescence; note: nearly all actives have a fitted effect of over 20% in size
Target sequence (P02791 2-175 limits assumed): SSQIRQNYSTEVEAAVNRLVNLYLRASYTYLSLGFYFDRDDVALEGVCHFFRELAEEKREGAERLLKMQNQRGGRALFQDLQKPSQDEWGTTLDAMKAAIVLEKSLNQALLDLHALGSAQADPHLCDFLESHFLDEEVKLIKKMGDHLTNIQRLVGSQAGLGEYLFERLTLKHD
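Steps: apoferritin (10 uM) was premixed with half-saturated 1-AMA in PBS, compounds were pin-transferred, plates stood 10 min at room temperature, fluorescence was read at 380/535 nm, and curves were fitted with a Hill equation.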
D3 arrestin ag = activates human D3 dopamine receptor beta-arrestin recruitment | Potency, µM (series often up to 76.9 µM), most hits filed as activators | DiscoveRx D3 beta-arrestin cells, luminescence, 90 min | 2,300 tested, 4% active | shares compounds with D2 ag-2; note: nearly all actives have a fitted effect of over 70% in size
Target sequence (P35462 whole entry, looked up): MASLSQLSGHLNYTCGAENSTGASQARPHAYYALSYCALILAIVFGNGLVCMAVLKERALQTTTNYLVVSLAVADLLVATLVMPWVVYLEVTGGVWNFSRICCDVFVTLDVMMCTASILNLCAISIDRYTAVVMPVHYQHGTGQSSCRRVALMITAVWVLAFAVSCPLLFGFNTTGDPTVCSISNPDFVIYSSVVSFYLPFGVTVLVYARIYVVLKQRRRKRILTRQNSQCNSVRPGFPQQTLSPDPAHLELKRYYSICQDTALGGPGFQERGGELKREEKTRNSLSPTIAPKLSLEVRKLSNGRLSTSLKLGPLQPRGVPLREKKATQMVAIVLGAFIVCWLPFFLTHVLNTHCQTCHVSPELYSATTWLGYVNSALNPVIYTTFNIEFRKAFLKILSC
D2 ag-3 = D2 receptor agonism, beta-arrestin counterscreen; shares compounds with D2 ag-2; 2,300 tested, 5.9% active; AID 720507; Potency, µM (highest dose often 76.9 µM), usual class: activators; DiscoveRx PathHunter D2 beta-arrestin, luminescence, 90 min; response scale: percent relative to full dopamine signal; note: nearly all actives have a fitted effect of over 70% in size
Of the large screens only hits and unclear results are named; the others gave an inactive call (follow-up assays come after a bar, where shown). Shown are actives, neighbours in structure and some others; about 2.5% of the full set was active somewhere. Unless noted, calls come from the whole dose curve; as a rule, active = well fitted curve in the direction sought with a large enough effect; inconclusive = small, poorly fitted or top-dose-only effect, or another doubt; inactive = no such curve, though single readings can be large; an effect the other way counts as inactive or inconclusive.

COc1cc(Br)cc(CN2CCN(c3ncccn3)CC2)c1O	D2 ag-1 52, D2 ag-2 76, D2 antag 74, D2 PAM-2 81 | D3 arrestin ag inconclusive | D2 ag-3 7.9µM
COc1ccc(Oc2ncc(CN3CCN(c4ccccc4)CC3)s2)cc1	D2 ag-1 41.6, D2 ag-2 72.1, D2 antag 76.3 | D3 arrestin ag inconclusive | D2 ag-3 5.62µM
CCCCN(C)C(=O)c1nc2ccccn2c1CN1CCN(c2ccccn2)CC1	D2 ag-2 53 | D3 arrestin ag inactive | D2 ag-3 inactive
Cc1ccc2c(c1)N(C(=O)CCC(=O)N1CCN(c3ccccn3)CC1)CC(C)O2 (stereo unspecified)	D2 ag-2 50 | D3 arrestin ag inactive | D2 ag-3 inactive
CC(C)CCNc1nc2c(-c3ccccc3)nnn2c2ccccc12	none (no result: D2 ag-1, D2 antag, D2 PAM-2)
O=C(Nc1ccn(CCCN2CCN(c3ncccn3)CC2)c(=O)n1)OCc1ccccc1	none (no result: D2 ag-2, D2 antag, D2 PAM-1, D2 PAM-2, Anesthetic bind)
Fc1ccccc1N1CCN(CCCNc2ccc3nncn3n2)CC1	D2 ag-1 43.3, D2 ag-2 95.3, D2 antag 90.0 | D3 arrestin ag inconclusive | D2 ag-3 inconclusive
O=C(c1ccc(Br)o1)N1CCN(Cc2ccc3c(c2)OCO3)CC1	D2 ag-2 70, D2 antag 58 | D3 arrestin ag inactive | D2 ag-3 inactive
O=C(Nc1ccc([N+](=O)[O-])cc1)C1C(c2ccccc2)=C1c1ccccc1	none
Cc1cc(-c2nnc(CCC(=O)NC(C)c3ccccc3Cl)o2)no1 (stereo unspecified)	none
S=C(NCCCc1ccccc1)NC1CCCCC1	D2 ag-2 37 | D3 arrestin ag inactive | D2 ag-3 inactive
COc1ccccc1N(C)S(=O)(=O)c1ccc(C(=O)NCC(C)C)cc1	none
Cc1ccccc1C(=O)O/N=C(\N)c1ccccc1	D2 ag-1 inconclusive
O=[N+]([O-])c1ccc(NCc2ccncc2)cc1	none
Nc1nonc1C(=O)NCCNCc1c(OCc2ccccc2F)ccc2ccccc12	none
COC(=O)c1ccc(Cl)cc1NC(=O)NCc1c(-n2cccc2)sc2c1CCCC2	none (no result: D2 ag-1, D2 antag, D2 PAM-2)
O=C(NC(=S)Nc1ccc(CN2CCOCC2)cc1)c1ccccc1[N+](=O)[O-]	none (no result: D2 ag-2, D2 antag, D2 PAM-1) | D3 arrestin ag inactive | D2 ag-3 inactive
COc1cc(NC(=O)c2cc(-c3ccccc3)on2)cc(OC)c1OC	none
Cc1cc(C)n(-c2nc3sc4c(c3c3nnc(SCC(N)=O)n23)CC(C)(C)OC4)n1	none
O=C(NNS(=O)(=O)c1ccccc1[N+](=O)[O-])c1cccc(Cl)c1	D2 ag-2 50.8 | D3 arrestin ag inactive | D2 ag-3 inactive
CCSc1nc(CC)c2c(c1C#N)CCCC2	D2 ag-2 56.1 | D3 arrestin ag inactive | D2 ag-3 inactive
COc1cccc(/C=c2\s/c(=C\C(=O)C(C)(C)C)[nH]c2=O)c1	Anesthetic bind inconclusive
Cc1ccc(C(C)(C)C)cc1S(=O)(=O)NC(=O)c1ccccc1	none
O=C(Cc1ccccc1)NC(Nc1cccc2ccccc12)C(Cl)(Cl)Cl (stereo unspecified)	none
CCCn1c(N)c(C(c2ccc(C(=O)OC)cc2)N2CCN(c3ccccc3)CC2)c(=O)[nH]c1=O (stereo unspecified)	D2 ag-2 47.5 | D3 arrestin ag inactive | D2 ag-3 inactive
O=C(CSc1nnc(CNc2ccc(F)cc2)n1-c1ccccc1)N1CCOCC1	none
CSCCC(NC(=O)COc1ccccc1)C(=O)N1CC(C)OC(C)C1 (stereo unspecified)	none (no result: Anesthetic bind) | D3 arrestin ag inactive | D2 ag-3 inactive
OC(COc1ccc(Br)cc1)CN1CCN(c2ccccc2)CC1 (stereo unspecified)	D2 ag-2 61, D2 antag 81 | D3 arrestin ag inconclusive | D2 ag-3 inconclusive
CC(=O)Nc1ccc(OCC(O)CN2CCN(S(=O)(=O)c3ccc(NC(C)=O)cc3)CC2)cc1 (stereo unspecified)	none
Oc1ccc(-c2csc(-c3ccccc3)n2)cc1O	Anesthetic bind inconclusive
Cc1ccc(OCCn2cc(/C(N)=N/O)c3ccccc32)cc1C	D2 PAM-2 inconclusive, Anesthetic bind inconclusive
OC(CSc1ccc(F)cc1)CN1CCN(c2ccccc2)CC1 (stereo unspecified)	D2 ag-1 inconclusive, D2 ag-2 80, D2 antag 76 | D3 arrestin ag inactive | D2 ag-3 inactive
Cc1cccc(-n2c(C)cc(C=C3C(=O)c4ccccc4C3=O)c2C)c1	none
COc1cccc(C2CC(c3ccccc3Cl)n3nc(N)nc3N2)c1 (stereo unspecified)	D2 ag-2 71 | D3 arrestin ag inactive | D2 ag-3 inactive
Cc1cc(=O)[nH]c(Nc2c(C)n(C)n(-c3ccccc3)c2=O)n1	none
CCCS/C(N)=N/N=C/c1ccccc1O	none
CCCn1nnnc1NCc1ccc(OC)cc1OC	none (no result: D2 ag-2, D2 antag, D2 PAM-1)
COc1ccc(CCN2C(=O)CN=C2Nc2ccc(F)cc2)cc1OC	none
O=C(c1ccccc1OC(F)F)N1CCN(S(=O)(=O)c2ccc3c(c2)OCCCO3)CC1	none (no result: Anesthetic bind) | D3 arrestin ag inactive | D2 ag-3 inactive
C=CCNCc1cc(=O)n2c(-c3ccccc3)csc2n1	D2 ag-2 47.1 | D3 arrestin ag inactive | D2 ag-3 inactive
OCCC1CN(C2CSCCSC2)CCN1Cc1ccccc1 (stereo unspecified)	none

Screening data deposited in PubChem by National Center for Advancing Translational Sciences (NCATS).
